Rows were chosen to be rich in hits. Some 3.6% of all compounds tested hit in one or more screens of this group.
NRP1-CendR mod – NRP-1/CendR interaction modulation; O14786; FAM-RPARPAR peptide binding to NRP-1, fluorescence polarization; inhibition, % at 25 µM; 360,000 tested, 0.85% active; AID 602438;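 active means inhibition or corrected inhibition above about 18%, plus a signal ratio from 0.5 to 1.5, limit read from the data, passing the limit was not always enough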
FAS TE block – blocks the thioesterase domain of human fatty acid synthase | P49327 | recombinant FAS-TE, OMFH fluorogenic substrate, fluorescence endpoint | inhibition, % at 15 µM | 360,000 tested, 0.67% active | AID 602261;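 active means compounds whose normalised, plate-corrected inhibition of enzyme fluorescence in the single-dose primary screen is 50% or more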;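 further: 0% = DMSO with enzyme and 100% = substrate without enzyme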
Target sequence (P49327 whole entry, looked up, the tested form may be a part): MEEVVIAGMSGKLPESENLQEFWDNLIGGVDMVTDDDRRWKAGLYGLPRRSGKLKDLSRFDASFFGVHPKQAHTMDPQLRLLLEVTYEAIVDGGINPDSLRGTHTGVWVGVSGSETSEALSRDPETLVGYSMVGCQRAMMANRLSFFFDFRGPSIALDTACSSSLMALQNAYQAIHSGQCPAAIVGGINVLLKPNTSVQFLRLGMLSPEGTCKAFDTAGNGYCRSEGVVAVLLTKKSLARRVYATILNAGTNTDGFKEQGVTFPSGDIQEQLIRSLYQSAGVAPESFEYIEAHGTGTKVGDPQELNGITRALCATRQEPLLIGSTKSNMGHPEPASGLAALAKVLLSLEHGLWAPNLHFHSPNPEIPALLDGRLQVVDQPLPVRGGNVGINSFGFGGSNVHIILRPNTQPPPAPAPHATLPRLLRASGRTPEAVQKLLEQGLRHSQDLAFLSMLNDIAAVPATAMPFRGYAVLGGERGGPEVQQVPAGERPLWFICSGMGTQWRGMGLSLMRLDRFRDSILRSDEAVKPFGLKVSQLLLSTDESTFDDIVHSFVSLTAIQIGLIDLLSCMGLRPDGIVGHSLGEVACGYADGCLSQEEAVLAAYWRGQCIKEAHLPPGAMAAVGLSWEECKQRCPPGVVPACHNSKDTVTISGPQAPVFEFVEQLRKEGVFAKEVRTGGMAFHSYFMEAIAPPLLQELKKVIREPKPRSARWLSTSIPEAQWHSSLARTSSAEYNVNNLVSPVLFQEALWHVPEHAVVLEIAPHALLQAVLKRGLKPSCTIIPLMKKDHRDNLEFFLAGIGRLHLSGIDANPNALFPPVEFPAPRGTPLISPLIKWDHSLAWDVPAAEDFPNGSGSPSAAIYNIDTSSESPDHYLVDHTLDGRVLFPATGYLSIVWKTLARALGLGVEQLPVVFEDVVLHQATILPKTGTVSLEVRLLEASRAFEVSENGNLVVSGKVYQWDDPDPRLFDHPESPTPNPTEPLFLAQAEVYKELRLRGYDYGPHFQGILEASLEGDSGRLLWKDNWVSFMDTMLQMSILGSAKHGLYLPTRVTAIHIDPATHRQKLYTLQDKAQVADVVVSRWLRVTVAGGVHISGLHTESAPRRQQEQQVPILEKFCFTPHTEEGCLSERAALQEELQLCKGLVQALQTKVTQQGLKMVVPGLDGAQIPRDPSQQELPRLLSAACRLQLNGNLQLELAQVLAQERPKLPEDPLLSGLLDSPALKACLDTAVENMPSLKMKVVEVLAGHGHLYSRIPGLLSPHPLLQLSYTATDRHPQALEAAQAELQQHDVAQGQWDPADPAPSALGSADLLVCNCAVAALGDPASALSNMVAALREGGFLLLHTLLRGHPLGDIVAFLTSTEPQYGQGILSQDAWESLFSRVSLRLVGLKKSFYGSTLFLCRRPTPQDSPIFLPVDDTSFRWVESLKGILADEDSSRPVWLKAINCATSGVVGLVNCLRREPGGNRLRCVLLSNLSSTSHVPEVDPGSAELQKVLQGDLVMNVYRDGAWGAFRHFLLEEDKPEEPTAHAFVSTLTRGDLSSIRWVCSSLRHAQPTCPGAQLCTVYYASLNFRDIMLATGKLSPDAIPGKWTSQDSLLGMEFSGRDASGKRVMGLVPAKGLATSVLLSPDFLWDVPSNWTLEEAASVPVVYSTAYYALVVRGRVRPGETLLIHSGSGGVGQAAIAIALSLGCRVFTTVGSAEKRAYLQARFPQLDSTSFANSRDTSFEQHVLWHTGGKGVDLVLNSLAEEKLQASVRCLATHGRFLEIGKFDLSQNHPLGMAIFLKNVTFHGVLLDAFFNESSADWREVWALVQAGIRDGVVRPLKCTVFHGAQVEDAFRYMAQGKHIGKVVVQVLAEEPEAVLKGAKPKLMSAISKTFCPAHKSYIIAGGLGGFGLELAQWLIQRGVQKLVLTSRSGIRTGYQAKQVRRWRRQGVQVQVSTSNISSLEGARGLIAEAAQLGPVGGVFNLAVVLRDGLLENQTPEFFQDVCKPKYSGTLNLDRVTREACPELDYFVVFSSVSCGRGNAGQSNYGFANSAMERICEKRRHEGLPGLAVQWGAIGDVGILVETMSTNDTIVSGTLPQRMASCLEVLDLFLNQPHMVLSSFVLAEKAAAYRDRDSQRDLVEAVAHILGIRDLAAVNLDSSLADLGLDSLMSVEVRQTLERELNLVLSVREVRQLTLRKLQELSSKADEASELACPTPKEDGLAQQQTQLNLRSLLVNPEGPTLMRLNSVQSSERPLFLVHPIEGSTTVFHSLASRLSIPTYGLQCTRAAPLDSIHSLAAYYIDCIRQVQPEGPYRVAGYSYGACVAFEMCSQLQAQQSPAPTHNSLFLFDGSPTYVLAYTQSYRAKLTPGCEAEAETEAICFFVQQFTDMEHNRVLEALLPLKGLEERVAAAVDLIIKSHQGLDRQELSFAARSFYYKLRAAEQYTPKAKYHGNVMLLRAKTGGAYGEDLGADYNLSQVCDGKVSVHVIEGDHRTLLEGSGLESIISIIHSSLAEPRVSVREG
NadD inh – NadD (S. aureus) enzyme inhibition | purified NadD enzyme, colorimetric absorbance read-out | inhibition, % at 20 µM | 360,000 tested, 0.78% active | AID 602399; in the data active means inhibition above about 26%
Myeloid diff MLP – compounds promoting myeloid differentiation; ER-HoxA9 myeloid progenitors, lysozyme-GFP differentiation, flow cytometry; calls only at 10 µM; 360,000 tested, 1% active; AID 624256;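 active means normalized GFP-positive differentiation at or above the plate's own cutoff, the solvent-only control mean plus 3 SD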;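 further: cells exposed to compound for four days before flow analysis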
CRFR2-BP antag – blocks CRF-induced signaling of the CRF-BP/CRF-R2 complex. HEK293 CRF-R2/CRF-BP, CRF-induced calcium fluorescence. AID 588475. 350,000 tested, 0.59% active. inhibition, % at 11.8 µM;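 active means inhibition of the ligand-induced calcium signal above about 50% at the single tested concentration, limit read from the data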
* marks the source's active call; other numbers are inactive results; i = inactive; . = no result given; + = active, no number.

SMILES | NRP1-CendR mod | FAS TE block | NadD inh | Myeloid diff MLP | CRFR2-BP antag
CN1CCCN(C(=O)Cc2c(Cl)cccc2Cl)c2nc3ccccc3nc21 | 1.0 | 15.7 | -5.6 | + | -1.4
O=C(Nc1ccccc1Oc1ccccc1)[C@@H]1O[C@H](CO)[C@H](O)[C@H](O)[C@H]1O | -6.0 | -5.2 | -0.1 | i | .
Cc1c(-n2c(SCC(=O)NC(C)C)nc3ccccc3c2=O)c(=O)n(-c2ccccc2)n1C | -1.6 | -7.8 | -3.3 | i | -7.1
Cc1ccc(-n2nnc3c(SCC(=O)NCc4ccco4)ncnc32)cc1 | -22.8 | -14.2 | -0.2 | i | -5.8
OCCN=Cc1c(O)[nH]c2ccccc12 | 17.6 | -8.8 | 2.3 | i | 1.7
C=CCC1(CC=C)CCCN1C(=O)c1cc(COc2cccc(OC)c2)on1 | 21.4* | 24.5 | 5.5 | i | 14.9
O=C(O)Cn1ccnc1[N+](=O)[O-] | -7.6 | -5.3 | -4.0 | i | -8.0
Cc1ncsc1C(=O)N1CCCC(C(=O)c2ccc3ccccc3c2)C1 (stereo not drawn) | 6.0 | -6.8 | -7.9 | i | 60.2*
Cc1c(CC(=O)N2CCN(C(=O)C3COc4ccccc4O3)CC2)c(=O)oc2cc(O)ccc12 (stereo not drawn) | 71.6* | -3.4 | -1.6 | i | 3.5
CC1CCN(c2ccc(NC(=O)c3cccnc3)cc2)CC1 | -26.3 | -7.1 | -2.6 | + | -0.6
CCOC(=O)N1CCN(S(=O)(=O)c2ccc(C(=O)NNc3nc4cc(C)cc(C)c4s3)cc2)CC1 | -8.2 | 10.5 | 38.9* | i | -15.4
Nc1c(S(=O)(=O)c2cccs2)c2nc3ccccc3nc2n1/N=C/c1cccc(O)c1 | 10.5 | 20.5 | 45.3* | i | 10.5
O=C(CN1CCc2ccccc2C1)NCC(=O)Nc1ccc(F)cc1 | -7.0 | -3.9 | -6.2 | i | -6.2
Cn1c(N/N=C/c2cccs2)cc(=O)n(C)c1=O | -3.2 | -2.4 | -3.1 | i | 30.0
COc1ccc(C(=O)c2sc3nc(-c4ccccc4)ccc3c2N)cc1 | -72.2 | 24.7 | 27.0 | + | -126.2
CN(C)c1ccc(/C=C/C(=O)c2cc(Cl)ccc2O)cc1 | 33.5 | -2.0 | -7.9 | i | -26.5
COc1ccc(NC(=O)CSc2nnc(C3CCCCC3)o2)c(OC)c1 | -5.8 | -0.1 | -0.3 | + | -0.9
COc1ccc(COC[B-](F)(F)F)cc1 | -4.9 | -7.8 | 6.6 | i | -4.5
c1ccc2c(c1)OCCOCCOCCOCCOCCOc1ccccc1OCCOCCOCCO2 | 0.5 | -12.3 | -3.0 | i | 99.1*
C=C1c2cccc(OC)c2O[C@H](C(=O)OCC)[C@@H]1CC(CC)CCCC (stereo partly drawn) | -5.1 | 21.2 | 17.0 | i | -0.7
O=C(COc1ccc(Cl)cc1Cl)Nc1ccccc1NS(=O)(=O)c1cccs1 | -10.1 | 2.5 | 0.8 | i | 50.6*
COc1ccc(CCNC(=O)COc2ccc3c(C)cc(=O)oc3c2)cc1 | -14.6 | -3.5 | -0.9 | i | 15.0
CCCSc1nc2c(cnn2-c2ccccc2)c(=O)n1N | -8.9 | -1.4 | -1.7 | i | -9.0
OCCOCCn1c(C(CO)Nc2nc(-c3cccc(Br)c3)cs2)nc2ccccc21 (stereo not drawn) | 22.9* | 5.0 | -4.9 | i | -15.7
CCN(C(=O)COC(=O)C1CCN(S(=O)(=O)c2ccc(C)c(C)c2)CC1)C1CCCCC1 | 14.2 | 27.8 | 0.9 | i | 8.4
SMILES | NRP1-CendR mod | FAS TE block | NadD inh | Myeloid diff MLP | CRFR2-BP antag
Nc1cc(Br)cc2c1[nH]c(=O)c1ccccc12 | -4.0 | -4.1 | 6.5 | i | -15.5
COc1ccc(OC)c(NC(=O)CSc2sc3c(O)cc(=O)[nH]c3c2C#N)c1 | -43.0 | 1.4 | 10.7 | i | -10.7
C[C@]1(CO)CCC[C@@]2(C)C1CC[C@@H](CO)[C@@H]2CCc1ccoc1 (stereo partly drawn) | -5.0 | 5.7 | -1.7 | i | -24.9
CC1CCc2cc(F)ccc2N1C(=O)c1cccs1 (stereo not drawn) | -12.1 | 5.2 | -6.4 | i | -6.3
CCOC(=O)CN1C(=O)C(=O)N(Cc2c(C)cc(C)cc2C)C1=O | -4.6 | -1.3 | -5.3 | + | 10.0
Cc1ccccc1CNC(=O)c1ccccc1N | 2.2 | -5.9 | -0.4 | i | 55.0*
CCc1ccc([C@@H]2CC=C(C(=O)O)[C@H](c3ccc(C(C)(C)C)cc3)N2S(=O)(=O)c2ccc(C)cc2)cc1 | -87.1 | 54.3* | 23.0 | i | 50.4*
NC(c1csc(NC(=O)c2cccc(OC(F)(F)F)c2)n1)c1ccccc1Cl (stereo not drawn) | -16.1 | -14.3 | 5.8 | + | .

Screens from PubChem.
